CHRM1 antagonist = blocks human M1 muscarinic receptor; AID 588852; CHO-K1 hM1, Fluo-8 calcium fluorescence, ACh EC80 antagonist; 360,000 tested, 1.3% active; P11229; inhibition, % at 3 µM;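 active = percent inhibition above its own plate's cutoff, namely the mean of that plate's compound wells plus 3 SD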;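 also: peak over basal fluorescence ratio during 140 s after agonist addition; 0% = ACh EC80 plus DMSO and 100% = DMSO alone without agonist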
Target sequence (P11229 whole entry, looked up): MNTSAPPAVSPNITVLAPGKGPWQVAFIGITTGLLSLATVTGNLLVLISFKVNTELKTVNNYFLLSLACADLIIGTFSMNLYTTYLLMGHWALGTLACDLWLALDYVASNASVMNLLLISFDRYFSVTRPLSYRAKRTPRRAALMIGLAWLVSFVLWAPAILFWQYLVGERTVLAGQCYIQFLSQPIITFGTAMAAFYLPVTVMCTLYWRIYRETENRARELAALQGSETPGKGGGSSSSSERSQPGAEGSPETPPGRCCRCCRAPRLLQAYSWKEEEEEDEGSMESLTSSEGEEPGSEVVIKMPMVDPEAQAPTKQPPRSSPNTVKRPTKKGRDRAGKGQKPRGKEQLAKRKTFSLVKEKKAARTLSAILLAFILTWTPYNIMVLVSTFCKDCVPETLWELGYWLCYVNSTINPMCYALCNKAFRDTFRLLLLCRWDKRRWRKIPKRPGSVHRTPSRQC
M1 PAM parental = nonselective activator or artifact in parental CHO-K1 calcium assay | ATP EC20, Fluo-8 calcium fluorescence; 0% at ATP EC20, 100% at ATP max | activation, % at 3 µM | 360,000 tested, 0.02% active | AID 602247;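 active = activation above the run cutoff, the mean activation of all test compounds plus 3 SD, cut at about 40% in these data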;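 also: peak over basal fluorescence ratio in a 140 s read after ATP addition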
CHO-K1 Ca antag = nonselective inhibitor or artifact in parental CHO-K1 cells; 360,000 tested, 0.6% active; ATP-induced calcium, Fluo-8 fluorescence; AID 602250; inhibition, % at 3 µM;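 active = inhibition above a per-plate cutoff, the plate's mean sample inhibition plus 3 SD, cut at about 24% in these data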;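 also: 0% = DMSO plus EC80 ATP and 100% = DMSO alone without ATP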
M1 ag = agonists of human M1 muscarinic receptor; CHO-K1 hM1, Fluo-8 calcium fluorescence, agonist mode; 0% DMSO, 100% acetylcholine EC100; activation, % at 3 µM; 360,000 tested, 0.33% active; P11229;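 active = activation above the run's mean compound activation plus 3 SD, cut at about 16% in these data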;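 also: peak over basal fluorescence ratio within a 140 s kinetic read after compound addition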
CHO-K1 Ca ag = nonselective activator or artifact in parental CHO-K1 cells. 360,000 tested, 0.48% active. activation, % at 3 µM. Fluo-8 calcium fluorescence; scaled to maximal ATP response, vehicle zero. AID 602248; in the data active = activation above about 15%;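 also: untransfected CHO-K1 host cells lacking M1 receptor as counterscreen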
M1 PAM = human CHRM1 positive allosteric modulation; activation, % at 3 µM; 360,000 tested, 0.088% active; CHO-K1 hM1, Fluo-8 calcium fluorescence, ACh EC20; 0% = ACh EC20, 100% = maximal ACh; in the data active = activation above about 19%, passing the limit was not always enough
Active calls of the source: *. Shown are actives, neighbours in structure and some others; about 2.3% of the full set was active somewhere.

SMILES	CHRM1 antagonist	M1 PAM parental	CHO-K1 Ca antag	M1 ag	CHO-K1 Ca ag	M1 PAM
CCOC(=O)CSc1ccc(C(=O)NCCCN2CCOCC2)cc1[N+](=O)[O-]	65*	16	-6	-11	1	-32
COC(=O)CCC(NS(=O)(=O)OCC(Cl)(Cl)Cl)c1ccccc1 (centres undefined)	2	2	-7	-5	0	-2
CC(C)(C)OC(=O)N1CCCC(C(=O)Nc2cccc(C(=O)NCCCCc3ccccc3)c2)C1 (centres undefined)	27*	-6	5	3	10	-20
Cc1cc(NC(=O)COC(=O)Cn2[nH]c(=O)c3ccccc3c2=O)c([N+](=O)[O-])cc1C	-3	15	-17	-3	1	-3
CC(=O)Oc1c(/C=C(\C#N)C(N)=O)[nH]c2ccccc12	8	9	27*	8	8	-1
COc1ccc(Nc2nnc(-c3ccc(O)cc3)c3ccccc23)cc1	59*	5	-5	-6	-1	-24
O=C(O)CC(C(=O)Nc1ccc(Cl)cc1)N1CCCCCC1 (centres undefined)	-7	16	-7	-2	1	9
CCOC(=O)c1cnc2c(cnn2C)c1NCCCN(C)C	-8	-7	33*	0	0	8
CCn1cc(CN2CCC(n3nccc3NC(=O)CCOc3ccccc3)CC2)c(C)n1	-10	-6	-1	-5	0	12
COc1cc(NS(=O)(=O)c2ccc(NC(=S)NC(=O)c3ccco3)cc2)ncn1	4	4	19	-6	18*	-2
O=C(Cn1cncn1)N/N=C/c1ccccc1O	-13	6	0	-2	0	7
CC(C(=O)NCc1ccco1)c1ccc([N+](=O)[O-])cc1 (centres undefined)	-3	-13	25*	-5	0	11
Cc1ccc(S(=O)(=O)Nc2ccc(O)c3ccccc23)c(C)c1	11	-28	27*	-1	1	-4
COc1ccc(C(=O)Nc2ccc(C)cn2)cc1S(=O)(=O)N1CCCc2ccccc21	23*	-29	16	-4	1	-13
COc1ccc(Br)cc1C(=O)Nc1ccccc1N1CCN(C(=O)c2ccccc2)CC1	-2	-11	2	0	0	12
Cc1cc(OCC(=O)OCC(=O)NC2CCCCC2C)ccc1Cl (centres undefined)	-2	6	-5	-2	0	6
CCCNC(=O)c1nnsc1S(=O)c1ccc(Cl)cc1 (centres undefined)	5	23	-3	-5	8	-4
O=C(CS(=O)CC(=O)N(CC(=O)NC1CCCC1)C1CCCC1)Nc1ccc(F)cc1 (centres undefined)	12	-5	5	-4	2	28*
Cc1ccc(NC(=O)c2cnc(N3CCN(c4ccccn4)CC3)c3ccccc23)c(Br)c1	32*	-6	26*	-5	6	-27
CCCCCCNCc1ccc(Br)cc1	-11	9	4	16*	2	-3
COc1ccccc1N(C)S(=O)(=O)c1ccc(C(=O)NCC(c2ccco2)N2CCCCC2)cc1 (centres undefined)	6	-1	-3	-7	2	-4
CCOCCCn1c(=S)[nH]c2cc(C(=O)N3CCC(C(N)=O)CC3)ccc2c1=O	19	-7	25*	-2	0	-5
CCC(Sc1ccc(Cl)cc1)C(=O)Nc1nnc(-c2cccc([N+](=O)[O-])c2)s1 (centres undefined)	-9	23	-3	20*	1	5
OC[C@H]1O[C@@](CO)(O[C@H]2O[C@H](CO)[C@@H](O)[C@H](O)[C@H]2O)[C@@H](O[C@H]2O[C@H](CO)[C@@H](O)[C@H](O)[C@H]2O)[C@@H]1O	-1	-6	0	-1	0	-10
CC(C)CC(=O)N1CCC(N(CCc2ccccc2)Cc2ccccc2)CC1	57*	20	-14	-8	0	-27
SMILES	CHRM1 antagonist	M1 PAM parental	CHO-K1 Ca antag	M1 ag	CHO-K1 Ca ag	M1 PAM
CCN(CC)S(=O)(=O)c1csc(C(=O)Nc2ccccn2)c1	2	-8	27*	-4	0	0
O=C(NCCc1ccccc1)c1nc(-c2cccs2)no1	-6	4	26*	-10	0	8
OC1(c2ccc(OC(F)F)cc2)CSC(=Nc2cccnc2)N1C1CC1 (centres undefined)	21*	3	12	1	8	-16
COc1cccc(CN(C)CC(=O)Nc2cccc(S(=O)(=O)N(C)c3ccccc3)c2)c1OC	12	-5	-17	-5	5	-14
CCCC(CCC)C(=O)Nc1ccc2c(c1)N(C(=O)CN1CCN(C)CC1)c1ccccc1CC2	78*	-2	-13	-15	0	-38
CCc1nc2ccc(C(=O)NCCCN3CCCC3=O)cn2c1N(CC)Cc1cccc(Br)c1	2	10	-6	-8	0	-6
COc1cc(NC(=O)c2cc(-c3ccco3)on2)cc(OC)c1OC	-1	-4	8	-4	2	2
CC(C)(C#CC(O)(c1ccccc1)c1ccccc1)N1CCCC1	99*	-10	3	-5	0	-23
CCNc1nc(NC(C)(C)C)nc(N2CCCCC2)n1	86*	21	-8	-11	5	-28
CC(C)Oc1ccc(C(=O)Nc2cccc(S(=O)(=O)N3CCCC3)c2)cc1	48*	-9	-1	-4	0	-31
O=C(COc1cc2oc(=O)c3c(c2cc1Cl)CCC3)NCc1ccncc1	-2	12	5	-3	0	1
COc1ccc(C)cc1Nc1n[n+](-c2ccccc2)c(-c2c(OC)ccc3ccccc23)s1	31*	1	16	-2	16*	-18
N=c1sccn1CC(=O)Nc1cccc(S(N)(=O)=O)c1	35*	-1	2	-3	0	19
CCOC(=O)c1cc2c(=O)n3ccccc3nc2n(Cc2ccco2)c1=NC(=O)c1ccc(OC)cc1OC	5	-4	-1	-3	0	4
Cc1ccc2c(c1)C(=O)C(=O)N2Cc1ccc(C(F)(F)F)cc1	8	-12	5	23*	7	4
O=C(NCC(=O)N(CC1CCCO1)C(C(=O)NC1CCCCC1)c1ccccc1)c1cccs1 (centres undefined)	-20	12	-11	-1	1	7
O=C(COC(=O)C1CCN(S(=O)(=O)c2ccc3c(c2)OCCO3)CC1)Nc1ccc(C(F)(F)F)cc1	-1	-16	24*	-3	2	8
Cc1ccc(Oc2ncnc(N)c2[N+](=O)[O-])cc1	3	9	-13	4	0	14
O=C(NCC(c1ccco1)N1CCCC1)c1cccc(NS(=O)(=O)c2ccccc2)c1 (centres undefined)	90*	9	-2	-8	3	-27
COc1cccc(C(=O)C2CCCN(Cc3cn(CC(N)=O)c4ccccc34)C2)c1 (centres undefined)	0	-11	32*	-13	0	-3
